# Data reported in PubChem BioAssay.
# Activity calls are given as the source filed them. Rule as the data show it, unless noted: active = inhibition above about 80%; inactive = the rest.
# Assays:
# [1] = growth inhibition of RCMB18 medulloblastoma cells, cell-based, cisplatin and BGB IC40 combos (AID 1671462); settings: stronger effect = higher value;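 also: cells exposed to compound for four days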
# [2] = growth inhibition of CRL1545 osteosarcoma cells, cell-based, cisplatin and BGB IC20 combos (AID 1671464); settings: stronger effect = higher value;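 also: cells exposed to compound for 96 hours before readout; 0% = vehicle DMSO and 100% = high DMSO killing control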
# [3] = LFS_MB_P medulloblastoma growth inhibition, cell-based, chromothripsis tumors, cisplatin or BGB combos (AID 1671449); settings: LFS_MB_P medulloblastoma cells;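 also: cells exposed for 96 hours; 0% = vehicle DMSO and 100% = killing by high DMSO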
# [4] = HDN33 neuroblastoma growth inhibition, cell-based, chromothripsis tumors, cisplatin or BGB combos (AID 1671450); settings: HDN33 neuroblastoma cells, stronger effect = higher value;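 also: cells exposed to compound for four days; 0% = vehicle DMSO and 100% = cell killing by high DMSO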
# [5] = ICB984 medulloblastoma cell growth inhibition, synergistic combos for chromothripsis tumors, cisplatin or BGB combos (AID 1671451; call rule not given here;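 also: cells exposed for 96 hours before readout; 0% = vehicle DMSO and 100% = killing by high DMSO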); settings: ICB984 medulloblastoma cells, drug combinations, stronger effect = higher value
# [6] = LFS_MB_1R medulloblastoma cell growth inhibition, synergistic combos for chromothripsis tumors, cisplatin or BGB combos (AID 1671452); settings: LFS_MB_1R medulloblastoma cells, stronger effect = higher value;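 also: cells exposed for 96 hours before readout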
# [7] = HTB85 osteosarcoma cell growth inhibition, synergistic combos for chromothripsis tumors, BGB or cisplatin IC20 combos (AID 1671453); settings: HTB85 osteosarcoma cells, drug combinations, stronger effect = higher value;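 also: cells exposed for 96 hours before readout; 0% = vehicle DMSO and 100% = high DMSO killing control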
# [8] = CRL2098 osteosarcoma cell growth inhibition, synergistic combos for chromothripsis tumors, BGB or cisplatin IC20 combos (AID 1671454); settings: CRL2098 osteosarcoma cells, drug combinations, stronger effect = higher value;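 also: cells exposed for 96 h before readout; 0% = vehicle DMSO and 100% = killing by high DMSO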
# [9] = HD-MB03 medulloblastoma cell growth inhibition, synergistic combos for chromothripsis tumors, BGB or cisplatin IC20 combos (AID 1671455; in the data active = inhibition above about 83%;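 also: 0% = vehicle DMSO and 100% = high DMSO as cytotoxic control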); settings: HD-MB03 medulloblastoma cells, stronger effect = higher value
# [10] = UWB1.289 ovarian carcinoma cell growth inhibition, synergistic combos for chromothripsis tumors, BGB or cisplatin combos (AID 1671456); settings: UWB1.289 ovarian carcinoma cells, stronger effect = higher value;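 also: cells exposed to compound for four days; 0% = vehicle DMSO and 100% = killing by high DMSO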
# [11] = LFS_MB_2R medulloblastoma cell growth inhibition, synergistic combos for chromothripsis tumors, cisplatin combos (AID 1671457); settings: LFS_MB_2R medulloblastoma cells, stronger effect = higher value;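 also: cells exposed to compound for four days before readout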
# [12] = MDA-MB-436 breast carcinoma cell growth inhibition, synergistic combos for chromothripsis tumors, BGB or cisplatin combos (AID 1671458; call rule not given here;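 also: cells exposed for 96 hours; 0% = vehicle DMSO and 100% = killing by high DMSO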); settings: MDA-MB-436 breast carcinoma growth inhibition, drug combinations, stronger effect = higher value
# [13] = UWB1.289_BRCA1 ovarian cancer growth, cell-based, BGB or cisplatin combinations (AID 1671459); settings: UWB1.289 BRCA1 ovarian carcinoma, drug combinations, stronger effect = higher value
# [14] = human astrocyte viability loss, single and combined drugs, cytotoxicity control for chromothriptic childhood tumor combination screen, cell-based, BGB or cisplatin IC20 combos (AID 1671460); settings: Human astrocytes, drug combinations, stronger effect = higher value;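 also: cells exposed to compounds for 96 hours before viability readout; 0% = vehicle and 100% = killing control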
# [15] = growth inhibition of BT084 medulloblastoma cells, cell-based, ICGC_MB145, cisplatin and BGB IC40 combos (AID 1671461); settings: drug combinations, stronger effect = higher value;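 also: cells exposed to drugs for 96 hours; 0% = vehicle DMSO and 100% = high DMSO full killing control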
# [16] = measured here: BGB IC40 combination, at 0.05 µM
# [17] = measured here: combination with cisplatin, at 0.5 µM
# [18] = measured here: with BGB IC20 combination, at 0.5 µM
# [19] = measured here: with cisplatin IC20 combination, at 0.5 µM
# [20] = measured here: combination with BGB IC40, at 0.05 µM
# [21] = measured here: combination with cisplatin, at 5 µM
smiles,measurement,setting,value
CCC(C)C(=O)OC1CC(C)C=C2C=CC(C)C(CCC3CC(O)CC(=O)O3)C21 (stereo unspecified),inhibition,[1]; [16],-3.68%
same,inhibition,[1]; [17],2.71%
same,inhibition,"[1]; single agent, at 5 µM",8.59%
same,inhibition,[2]; at 0.5 µM,4.53% (inactive)
same,inhibition,[2]; [18],12.6%
same,inhibition,[2]; [19],0.492%
same,inhibition,"[2]; single agent, at 0.05 µM",-12.7%
same,inhibition,"[2]; single agent, at 5 µM",11.3%
C[n+]1ccc(-c2c3nc(c(-c4cc[n+](C)cc4)c4ccc([nH]4)c(-c4cc[n+](C)cc4)c4nc(c(-c5cc[n+](C)cc5)c5ccc2[nH]5)C=C4)C=C3)cc1,inhibition,"[3]; at 0.5 µM, stronger effect = higher value",-16.4% (inactive)
same,inhibition,"[3]; measured here: combination with BGB IC20, at 0.005 µM",4.93%
same,inhibition,"[3]; measured here: combination with BGB IC40, at 0.005 µM",-7.27%
same,inhibition,[3]; [20],5.45%
same,inhibition,"[3]; measured here: combination with cisplatin, at 0.5 µM, stronger effect = higher value",-7.43%
same,inhibition,"[3]; measured here: combination with cisplatin, at 5 µM, stronger effect = higher value",6.44%
same,inhibition,"[4]; BGB combo, at 5 µM",-33%
same,inhibition,[4]; at 0.5 µM,-31.4% (inactive)
same,inhibition,"[4]; cisplatin combo, at 5 µM",-48.7%
same,inhibition,[4]; [18],-41%
same,inhibition,[4]; [19],-34.4%
same,inhibition,"[4]; single agent, at 5 µM",-48.2%
same,inhibition,"[5]; BGB IC20 combo, at 0.005 µM",-7.96%
same,inhibition,"[5]; BGB IC40 combo, at 0.005 µM",-38.9%
same,inhibition,"[5]; BGB IC40 combo, at 0.05 µM",-28.5%
same,inhibition,[5]; at 0.5 µM,-22.5% (inactive)
same,inhibition,"[5]; cisplatin combo, at 0.05 µM",-33.6%
same,inhibition,"[5]; cisplatin combo, at 0.5 µM",-35.2%
same,inhibition,"[5]; cisplatin combo, at 5 µM",-30.8%
same,inhibition,"[5]; measured here: 5 uM single agent, at 5 µM",-3.94%
same,inhibition,[6]; at 0.5 µM,-33.2% (inactive)
same,inhibition,[6]; [20],-38.7%
same,inhibition,[6]; [17],-36.8%
same,inhibition,[6]; [21],-24.6%
same,inhibition,[7]; at 0.5 µM,-31.3% (inactive)
same,inhibition,"[7]; measured here: with BGB IC20, at 0.5 µM",-48.7%
same,inhibition,"[7]; measured here: with BGB IC20, at 5 µM",-28.8%
same,inhibition,"[7]; measured here: with cisplatin IC20, at 0.5 µM",-29.2%
same,inhibition,"[7]; measured here: with cisplatin IC20, at 5 µM",1.2%
same,inhibition,"[7]; single agent, at 5 µM",-24.3%
same,inhibition,[8]; at 0.5 µM,-75.6% (inactive)
same,inhibition,"[8]; measured here: combination with BGB at IC20, at 0.5 µM",-55.7%
same,inhibition,"[8]; measured here: combination with cisplatin at IC20, at 0.5 µM",-59.6%
same,inhibition,[9]; at 0.5 µM,-18.1% (inactive)
same,inhibition,"[9]; measured here: combo with BGB at IC20, at 0.5 µM",-21.5%
same,inhibition,"[9]; measured here: combo with cisplatin at IC20, at 0.5 µM",-12.4%
same,inhibition,[10]; at 0.5 µM,-15% (inactive)
same,inhibition,"[10]; measured here: inhibition with BGB combination, at 0.05 µM",-39.4%
same,inhibition,"[10]; measured here: inhibition with cisplatin combination, at 0.05 µM",-10%
same,inhibition,[11]; at 0.5 µM,-18.1% (inactive)
same,inhibition,[11]; [17],-16.6%
same,inhibition,[11]; [21],-12.4%
same,inhibition,[12]; at 0.5 µM,-9.73% (inactive)
same,inhibition,"[12]; measured here: BGB combination, at 0.5 µM",-10.7%
same,inhibition,"[12]; measured here: BGB combination, at 5 µM",-18%
same,inhibition,"[12]; measured here: cisplatin combination, at 0.5 µM",-7.22%
same,inhibition,"[12]; measured here: cisplatin combination, at 5 µM",-11.9%
same,inhibition,"[13]; BGB combination, concentration series, at 5 µM",-36.3%
same,inhibition,[13]; at 0.5 µM,-17.4% (inactive)
same,inhibition,"[13]; cisplatin combination, concentration series, at 5 µM",-6.54%
same,inhibition,[14]; at 0.5 µM,-1.53% (inactive)
same,inhibition,"[14]; measured here: combo with BGB IC20, at 0.5 µM",4.28%
same,inhibition,"[14]; measured here: combo with cisplatin IC20, at 0.5 µM",3.89%
same,inhibition,[15]; at 0.5 µM,-2.03% (inactive)
same,inhibition,"[15]; cisplatin combination, at 0.5 µM",-16.4%
same,inhibition,"[15]; cisplatin combination, at 5 µM",4.22%
same,inhibition,"[15]; measured here: BGB IC40 combination 0.05 uM, at 0.05 µM",-24.6%
same,inhibition,"[15]; single agent, at 5 µM",-14.3%
same,inhibition,[1]; at 0.5 µM,-13.6% (inactive)
same,inhibition,"[1]; cisplatin combo, at 5 µM",1.63%
same,inhibition,[1]; [16],-15.7%
same,inhibition,[1]; [17],-4.98%
same,inhibition,"[1]; single agent, at 5 µM",-32.1%
same,inhibition,[2]; at 0.5 µM,-40.2% (inactive)
same,inhibition,[2]; [18],-36.3%
same,inhibition,[2]; [19],-42.2%
same,inhibition,"[2]; single agent, at 0.05 µM",-36.8%
same,inhibition,"[2]; single agent, at 5 µM",45%
